Most compounds without a hit are left out; they make up all but 1.6% or so of the library.
KCNQ2 inh: rat KCNQ2 potassium channel inhibitors, primary screen, cell-based, CHO-K1, FluxOR thallium flux, B-score; Potassium voltage-gated channel subfamily KQT member 2 (Rattus norvegicus), O88943; 20 min; stronger effect = lower value; B-score at 10 µM; 310,000 compounds, 1.1% hits;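 active means fluorescence ratio B-score at most minus 3 library SDs, with starting brightness B-score within 2 library SDs, cut at about -5.5 in these data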
KCNQ2 pot: potentiators of rat KCNQ2 potassium channel; CHO-K1 KCNQ2, FluxOR thallium flux fluorescence; stronger effect = higher value; 310,000 compounds, 0.54% hits; B-score at 10 µM; Potassium voltage-gated channel subfamily KQT member 2 (Rattus norvegicus), O88943;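 active means fluorescence ratio B-score at least 3 SD of library B-scores, with initial fluorescence B-score within 3 of them, cut at about 5.3 in these data; same plate scores as AID 2156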;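 further: B-score of peak minus minimum over baseline fluorescence ratio after K+ and Tl+ stimulus; positive B-score means potentiation of KCNQ2 with more thallium influx and brighter signal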
KCNQ2 block conf: rat KCNQ2 potassium channel inhibitors, confirmation, cell-based, thallium flux; shares compounds with KCNQ2 inh; KCNQ2-expressing cells, inhibition; stronger effect = lower value; activity change, negative = inhibition, % at 10 µM; 1,000 compounds, 57% hits;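 further: 0% = vehicle wells and values are ratio percent relative to vehicle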
KCNQ1 spec: human KCNQ1 channel inhibition, counter-screen for KCNQ2 inhibitor project, cell-based, FluxOR thallium flux. AID 493026, 2011. shares compounds with KCNQ2 inh. KCNQ1-expressing cells, FluxOR thallium flux fluorescence; stronger effect = lower value. 1,000 compounds, 15% hits. activity change, negative = inhibition, % at 10 µM;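 active means activity change at least 3 SD of negative controls below their mean in both duplicate wells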;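 further: CHO cells stably transfected with KCNQ1 and depolarized by potassium stimulus; peak minus minimum fluorescence over baseline after thallium addition; 0% = vehicle negative control and -100% = blank without thallium stimulus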
Target sequence (P51787 whole entry, looked up): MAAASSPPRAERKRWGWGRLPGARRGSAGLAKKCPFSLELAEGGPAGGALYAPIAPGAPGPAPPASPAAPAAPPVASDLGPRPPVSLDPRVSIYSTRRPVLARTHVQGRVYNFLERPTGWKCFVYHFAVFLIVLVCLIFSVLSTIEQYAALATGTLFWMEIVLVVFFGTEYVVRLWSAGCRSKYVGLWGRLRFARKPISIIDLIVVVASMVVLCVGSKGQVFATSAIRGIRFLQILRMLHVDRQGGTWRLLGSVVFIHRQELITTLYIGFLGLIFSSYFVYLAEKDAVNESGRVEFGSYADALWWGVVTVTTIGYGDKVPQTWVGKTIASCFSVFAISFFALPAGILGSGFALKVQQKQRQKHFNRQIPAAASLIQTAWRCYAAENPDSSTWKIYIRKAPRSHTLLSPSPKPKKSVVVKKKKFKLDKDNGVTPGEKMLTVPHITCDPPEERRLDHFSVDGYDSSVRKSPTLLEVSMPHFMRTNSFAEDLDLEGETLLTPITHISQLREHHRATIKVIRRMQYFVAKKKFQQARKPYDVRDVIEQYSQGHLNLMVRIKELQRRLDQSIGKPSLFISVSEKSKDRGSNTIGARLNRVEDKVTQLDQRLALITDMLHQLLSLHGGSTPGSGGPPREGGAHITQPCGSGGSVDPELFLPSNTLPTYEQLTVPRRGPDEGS
CHO Tl ctr: thallium flux change in parental CHO cells, counter-screen for KCNQ2 inhibitor project; shares compounds with KCNQ2 inh; stronger effect = lower value; activity change, % at 10 µM; 1,000 compounds, 14% hits; AID 493029, 2011;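 further: 0% = vehicle negative controls with stimulus buffer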
KCNQ2 inh confirm: rat KCNQ2 channel inhibitors, confirmation, cell-based, automated patch clamp, single concentration. shares compounds with KCNQ2 inh. KCNQ2-expressing cells, automated patch clamp current. calls only at 10 µM. 550 compounds, 49% hits. AID 588531, 2011
Numbers without * were called inactive; i = inactive; · = not tested or not shown; + = active, no number. Unless noted, how the calls were made is not given here.

SMILES	KCNQ2 inh	KCNQ2 pot	KCNQ2 block conf	KCNQ1 spec	CHO Tl ctr	others
CC1CCCC(C)N1C(=O)CSc1nnc(C2CCCCC2)o1 (configuration not stated)	i	·	·	·	·
O=C1CC(c2ccccc2F)C2=C(COC2=O)N1 (configuration not stated)	i	0.69	·	·	·
CC1=NN(C(=O)COc2ccccc2C)C(O)(c2ccc(Cl)cc2)C1 (configuration not stated)	-8.1*	-8.1	-24%*	i	i	KCNQ2 inh confirm=+
CCN(CC)CCNC(=O)c1ccc(NC(=O)c2cn(-c3ccccc3)nc2-c2cccs2)cc1	-12*	-12	-42%*	-50%*	-37%*	KCNQ2 inh confirm=+
COC(=O)c1cc(S(=O)(=O)N2CCN(C(=O)c3ccco3)CC2)cn1C	i	·	·	·	·
Cc1ccc(Cl)cc1N1CCN(C(=O)c2ccc(CN3CCOCC3)cc2)CC1	i	0.01	·	·	·
O=C(C1=C[C@H](c2ccc(C(F)(F)F)cc2)C[C@H](OCCCCO)O1)N1CCN(Cc2ccc3c(c2)OCO3)CC1	i	·	·	·	·
Cc1ccc(-c2cc(C(=O)Nc3cccnc3)c3ccccc3n2)o1	-8.1*	-8.1	i	i	i
NC1=NC(=O)/C(=C/c2ccccc2OS(=O)(=O)c2ccc3ccccc3c2)S1	i	1.2	·	·	·
Cc1ccc(S(=O)(=O)NCc2csc(-c3cccs3)n2)cc1	i	·	·	·	·
COc1cccc(OC)c1C(=O)Nn1c(-c2cccs2)nc2ccccc2c1=O	-9.2*	-9.2	i	i	i
c1ccc(-c2n[nH]c(-c3ccccc3)c2-c2nc3ccccc3[nH]2)cc1	-9.2*	-9.2	-36%*	i	i	KCNQ2 inh confirm=+
CC1(C)C(C=C(Cl)Cl)C1C(=O)N/N=C/c1ccccc1F (configuration not stated)	-9.9*	-9.9	-28%*	i	i	KCNQ2 inh confirm=+
Cn1cc(S(=O)(=O)N2CCCC2)cc1C(=O)N1CCN(c2ccccc2)CC1	i	1.6	·	·	·
CSc1ncccc1C(=O)NC1CC(C)(C)Cc2c1cnn2-c1ccccc1C (configuration not stated)	i	·	·	·	·
CC(Oc1ccc(Cl)cc1Cl)C(=O)N/N=C1\CCCc2ccccc21 (configuration not stated)	-6.7*	-6.7	-32%*	i	i	KCNQ2 inh confirm=+
O=S(=O)(c1ccccc1)N(CC(O)Cn1c2ccccc2c2ccccc21)c1ccccc1 (configuration not stated)	-9.6*	-9.6	i	i	i
COc1ccccc1NC(=O)c1ccc2nc(C)c(C)nc2c1	i	0.28	·	·	·
O=C(Cn1cc(S(=O)(=O)Cc2cccc(F)c2)c2ccccc21)N1CCOCC1	i	0.42	·	·	·
S=c1[nH]nc(Cc2noc3ccccc23)n1-c1ccccc1	i	·	·	·	·
COc1cccc(OCc2cc(C(=O)NC(C)c3cnn(C)c3C)no2)c1 (configuration not stated)	i	0.27	·	·	·
CCOC(=O)CNc1c(-c2ccc(O)cc2)nc2ccccn12	i	·	·	·	·
CN1/C(=C\C(=O)c2cncc(Br)c2)C(C)(C)c2ccccc21	-8*	-8	-40%*	-43%*	-37%*	KCNQ2 inh confirm=i
COc1ccc(CN(C(=O)CCC(=O)Nc2cc(C)on2)C(C(=O)NC(C)(C)C)c2cccc(OC)c2OC)cc1 (configuration not stated)	i	·	·	·	·
CC1CCC(C(C)C)C(OC(=O)Cn2nnc3c(cnn3-c3ccccc3)c2=O)C1 (configuration not stated)	-7.3*	-7.3	-27%*	i	i
SMILES	KCNQ2 inh	KCNQ2 pot	KCNQ2 block conf	KCNQ1 spec	CHO Tl ctr	others
Cc1cc(NC(=S)NC(=O)C2CC2)ccc1Br	i	0.16	·	·	·
CCCCCC[N+](C)(C)CCSSCC[N+](C)(C)CCCCCC	i	0.45	·	·	·
Cc1cc(C)c(S(=O)(=O)N2CCCc3ccccc32)c(C)c1	i	·	·	·	·
O=C(NNc1nc2cc3c(cc2s1)OCO3)c1cccc(F)c1	i	1.1	·	·	·
O=C(COc1ncnc2ccccc12)NCCCN1CCCC1=O	i	0.09	·	·	·
CCN(CC(=O)NCc1ccc(F)cc1)C(=O)c1ccc(COc2ccccc2)cc1	i	·	·	·	·

Source: PubChem (Johns Hopkins Ion Channel Center)
